Several values for one entry are separate records, joined by “and”; a condition that tells them apart may be missing. Identical values can stand only once. A structure can be active in one record and inactive in another. Activity calls are given as the source filed them. The calls were made as follows: active = hit-call score of the fitted dose curve at least 0.9, where 1 is the maximum; inactive = score below 0.9.
Tests used:
[1] = IUF_NPC2c_oligodendrocyte_migration_120hr: Leibniz Research Institute for Environmental Medicine (IUF) 120-hour Neural Progenitor Cell Migration Assay for Oligodendrocyte Migration (NPC2c) (AID 2284297)
How it was run: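 Read-out is the mean distance of O4-positive oligodendrocytes from the sphere core edge at 120 h, normalized to radial glia migration and fitted in the gain direction against DMSO. Spheres of primary human neural progenitors differentiated on laminin under continuous compound exposure.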

[2] = IUF_NPC2a_radial_glia_migration_120hr: Leibniz Research Institute for Environmental Medicine (IUF) 120-hour Neural Progenitor Cell Migration Assay for Radial Glia Migration (NPC2a) (AID 2284298)
How it was run: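 Readout: distance in um from sphere core edge to migration-area edge, derived from Hoechst nuclei density with a threshold-defined polynomial boundary. Spheres: hNPC, GW 16-19, 0.3 mm, on PDL/laminin; exposure 5 days; DMSO is baseline.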

[3] = read-out: Interferon-inducible T-cell alpha chemoattractant (ITAC), CXCL11 (gene 6373); assay: BSK_BE3C_ITAC: BioMAP Diversity Plus: BE3C Assay for Interferon-inducible T-cell alpha chemoattractant (ITAC) Biomarker Activity (AID 2284279); conditions: primary human bronchial epithelial cells
How it was run: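 ELISA read-out of I-TAC after 24 h chemical dosing of human lung primary bronchial epithelial cells; gain-of-signal fit vs DMSO baseline. Parallel SRB total-protein staining (0.1% SRB, 10% TCA fixation, 560 nm) assessed cytotoxicity.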

[4] = read-out: Interleukin-8 (IL8), CXCL8 (gene 3576); assay: BSK_BE3C_IL8: BioMAP Diversity Plus: BE3C Assay for Interleukin-8 (IL8) Biomarker Activity (AID 2284280); conditions: primary human bronchial epithelial cells
How it was run: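 Primary human bronchial epithelial cells (BE3C system) exposed 24 h; IL-8 measured by ELISA and fitted in positive direction versus DMSO. Overt cytotoxicity assessed by SRB total-protein staining in parallel cultures.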

[5] = read-out: Epidermal growth factor receptor (EGFR), EGFR (gene 1956); assay: BSK_BE3C_EGFR: BioMAP Diversity Plus: BE3C Assay for Epidermal growth factor receptor (EGFR) Biomarker Activity (AID 2284281); conditions: primary human bronchial epithelial cells
How it was run: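 Human primary bronchial epithelial cells (BE3C system) dosed with chemicals; EGFR measured by ELISA at 24 h, fitted in the positive direction relative to DMSO. Cytotoxicity tracked in parallel cultures by SRB total-protein staining.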

KRT18 (gene 3875) = assay: BSK_BE3C_Keratin818: BioMAP Diversity Plus: BE3C Assay for Keratin 818 Biomarker Activity (AID 2284282); conditions: primary human bronchial epithelial cells
How it was run: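 Primary human bronchial epithelial cells treated 24 h; Keratin 8/18 quantified by ELISA, fit relative to DMSO. Cytotoxicity tracked in parallel cultures by sulforhodamine B total-protein staining.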

[6] = read-out: Matrix Metallopeptidase 9 (MMP9), MMP9 (gene 4318); assay: BSK_BE3C_MMP9: BioMAP Diversity Plus: BE3C Assay for Matrix Metallopeptidase 9 (MMP9) Biomarker Activity (AID 2284283); conditions: primary human bronchial epithelial cells
How it was run: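 BE3C, human bronchial epithelial primary cells; 24 h post-dose; MMP-9 by ELISA; positive fit vs DMSO; SRB (0.1%, TCA-fixed, 560 nm) parallel cytotox.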

[7] = read-out: Plasminogen activator inhibitor-1 (PAI1), SERPINE1 (gene 5054); assay: BSK_CASM3C_PAI1: BioMAP Diversity Plus: CASM3C Assay for Plasminogen activator inhibitor-1 (PAI1) Biomarker Activity (AID 2284284); conditions: primary human coronary artery smooth muscle cells;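 also: PAI-1 protein level measured by ELISA 24 h after dosing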
[8] = read-out: Monocyte Chemoattractant Protein-1 (MCP1), CCL2 (gene 6347); assay: BSK_hDFCGF_MCP1: BioMAP Diversity Plus: hDFCGF Assay for Monocyte Chemoattractant Protein-1 (MCP1) Biomarker Activity (AID 2284285); conditions: primary human foreskin fibroblasts
How it was run: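 Human foreskin fibroblasts (hDFCGF system) were exposed to compound and secreted MCP-1 was measured by ELISA after 24 hours. Activity was fitted relative to DMSO. Cytotoxicity was checked by SRB total-protein staining in parallel cultures.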

[9] = read-out: Vascular cell adhesion molecule 1 (VCAM1), VCAM1 (gene 7412); assay: BSK_IMphg_VCAM1: BioMAP Diversity Plus: IMphg Assay for Vascular cell adhesion molecule 1 (VCAM1) Biomarker Activity (AID 2284286); conditions: primary human endothelial cells with macrophages
How it was run: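 Human venular endothelial cells co-cultured with macrophages; VCAM-1 quantified by ELISA 24 h after dosing, fitted in the positive direction against DMSO. Cytotoxicity was checked in parallel cultures by SRB total-protein staining (0.1% SRB after 10% TCA fixation, 560 nm).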

[10] = read-out: Intercellular Adhesion Molecule 1 (ICAM1), ICAM1 (gene 3383); assay: BSK_hDFCGF_ICAM1: BioMAP Diversity Plus: hDFCGF Assay for Intercellular Adhesion Molecule 1 (ICAM1) Biomarker Activity (AID 2284287); conditions: primary human foreskin fibroblasts
How it was run: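 Primary human foreskin fibroblasts (hDFCGF system) dosed with chemical; ICAM-1 quantified by ELISA at 24 h relative to DMSO. Parallel SRB total-protein staining to assess overt cytotoxicity.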

CD40, CD40 (gene 958) = assay: BSK_IMphg_CD40: BioMAP Diversity Plus: IMphg Assay for CD40 Biomarker Activity (AID 2284288); conditions: primary human endothelial cells with macrophages
How it was run: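 Venular endothelial cells co-cultured with macrophages (human primary), CD40 measured by ELISA 24 h after dosing. Positive-direction fit vs DMSO baseline; cytotoxicity tracked by SRB total-protein staining in parallel cultures.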

[11] = read-out: TIMP metallopeptidase inhibitor 2 (TIMP2), TIMP2 (gene 7077); assay: BSK_hDFCGF_TIMP2: BioMAP Diversity Plus: hDFCGF Assay for TIMP metallopeptidase inhibitor 2 (TIMP2) Biomarker Activity (AID 2284289); conditions: primary human foreskin fibroblasts
How it was run: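 Primary human foreskin fibroblasts in the hDFCGF system, dosed for 24 h; TIMP-2 level measured by ELISA, fitted in the positive direction against DMSO; cytotoxicity checked in parallel by sulforhodamine B total protein staining.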

[12] = read-out: Interleukin-1 alpha (IL1a), IL1A (gene 3552); assay: BSK_IMphg_IL1a: BioMAP Diversity Plus: IMphg Assay for Interleukin-1 alpha (IL1a) Biomarker Activity (AID 2284290); conditions: primary human endothelial cells with macrophages
How it was run: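 Human venular endothelial cells co-cultured with macrophages, IMphg system. IL-1α is measured by ELISA 24 h after dosing and fitted in the positive direction against DMSO. Cytotoxicity is assessed by SRB staining of parallel cultures.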

[13] = read-out: E-selectin (Homo sapiens) (UniProt P16581); assay: BSK_IMphg_ESelectin: BioMAP Diversity Plus: IMphg Assay for Eselectin Biomarker Activity (AID 2284291); conditions: primary human endothelial cells with macrophages
How it was run: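 Human venular endothelial cell–macrophage co-culture, E-selectin measured by ELISA 24 h after chemical dosing. Signal fitted in the positive direction against DMSO as negative control and baseline.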

[14] = BSK_IMphg_SRB: Viability Assessment in the BioMAP Diversity Plus: IMphg Assay (AID 2284292); conditions: primary human endothelial cells with macrophages;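 also: measured one day after compound addition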
How it was run: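 Human venular endothelial cells with macrophages, 24 h after chemical dosing; total protein by 0.1% SRB staining after 10% TCA fixation, read at 560 nm. Positive-direction fitting versus DMSO baseline.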

[15] = read-out: Macrophage colony-stimulating factor (MCSF), CSF1 (gene 1435); assay: BSK_IMphg_MCSF: BioMAP Diversity Plus: IMphg Assay for Macrophage colony-stimulating factor (MCSF) Biomarker Activity (AID 2284293); conditions: primary human endothelial cells with macrophages
How it was run: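 Co-culture of human venular endothelial cells and macrophages, 24 hours of chemical exposure. M-CSF quantified by ELISA, with parallel SRB total-protein staining for cytotoxicity; activity fitted relative to DMSO.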

[16] = read-out: Interleukin-10 (IL10), IL10 (gene 3586); assay: BSK_IMphg_IL10: BioMAP Diversity Plus: IMphg Assay for Interleukin-10 (IL10) Biomarker Activity (AID 2284294); conditions: primary human endothelial cells with macrophages
How it was run: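 Human venular endothelial cells cocultured with macrophages, dosed 24 h; IL-10 measured by ELISA, activity relative to DMSO. Cytotoxicity assessed in parallel cultures by sulforhodamine B total-protein staining.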

[17] = BSK_IMphg_SRB.Mphg: Macrophage Viability Assessment in the BioMAP Diversity Plus: IMphg Assay (AID 2284295); conditions: primary human endothelial cells with macrophages
How it was run: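 Venular endothelial cells co-cultured with macrophages, read 24 h after dosing. Total protein measured by 0.1% SRB staining after 10% TCA fixation, absorbance at 560 nm. Fitted in positive direction against DMSO baseline.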

[18] = read-out: Thrombomodulin, THBD (gene 7056); assay: BSK_LPS_Thrombomodulin: BioMAP Diversity Plus: LPS Assay for Thrombomodulin Biomarker Activity (AID 2284296); conditions: primary human HUVEC with PBMC
How it was run: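 Human umbilical vein endothelial cells co-cultured with PBMC and stimulated with LPS; cell-surface thrombomodulin measured by ELISA 24 hours after compound. Gain or loss versus DMSO; cytotoxicity checked by SRB staining in parallel cultures.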

Measured: AC50

Sequence of E-selectin (Homo sapiens) (P16581 whole entry, looked up): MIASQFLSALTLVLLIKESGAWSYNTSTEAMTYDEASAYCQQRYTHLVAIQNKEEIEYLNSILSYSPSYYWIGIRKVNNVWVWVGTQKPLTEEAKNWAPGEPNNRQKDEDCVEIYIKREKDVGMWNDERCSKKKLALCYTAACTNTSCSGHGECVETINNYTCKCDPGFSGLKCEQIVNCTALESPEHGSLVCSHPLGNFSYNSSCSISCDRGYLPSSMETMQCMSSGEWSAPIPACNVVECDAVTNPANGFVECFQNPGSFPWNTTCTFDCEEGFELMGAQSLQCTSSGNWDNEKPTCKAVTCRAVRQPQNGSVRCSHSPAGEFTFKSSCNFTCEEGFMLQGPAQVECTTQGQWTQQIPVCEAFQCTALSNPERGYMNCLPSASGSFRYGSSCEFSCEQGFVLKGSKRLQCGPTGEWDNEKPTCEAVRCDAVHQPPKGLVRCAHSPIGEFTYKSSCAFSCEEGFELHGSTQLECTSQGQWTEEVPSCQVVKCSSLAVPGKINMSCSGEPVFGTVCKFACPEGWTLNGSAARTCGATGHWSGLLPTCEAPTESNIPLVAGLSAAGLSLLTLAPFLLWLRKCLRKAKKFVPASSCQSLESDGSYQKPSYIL

CN1CCC[C@H]1c1cccnc1
inactive: [1] | [2]

OCCC(F)(F)C(F)(F)C(F)(F)C(F)(F)C(F)(F)C(F)(F)C(F)(F)C(F)(F)F
active: [3] 23.5 µM and 18.4 µM | [4] 12.3 µM and 13.3 µM | [5] 21.8 µM | KRT18 (gene 3875) 24.7 µM and 16.8 µM | [6] 14.2 µM and 30 µM | [7] 44.5 µM and 41 µM | [8] 17.1 µM and 11.3 µM | [9] 45.5 µM and 44.5 µM | [10] 18.1 µM and 18.3 µM | CD40, CD40 (gene 958) 46.1 µM and 45.6 µM | [11] 5.95 µM and 16.2 µM | [12] 39.6 µM | [13] 47.2 µM and 49.9 µM | [14] 50.5 µM and 49.1 µM | [15] 30 µM | [16] 39 µM and 32.8 µM | [17] 46.7 µM and 47.4 µM | [18] 347 nM
inactive: [5] | [12] | [15] | [18]

C=C(C)C(=O)OCCC(F)(F)C(F)(F)C(F)(F)C(F)(F)C(F)(F)C(F)(F)F
inactive: [3] | [4] | [5] | KRT18 (gene 3875) | [6] | [7] | [8] | [9] | [10] | CD40, CD40 (gene 958) | [11] | [12] | [13] | [14] | [15] | [16] | [17] | [18]
active: KRT18 (gene 3875) 2.19 µM

FC(F)(I)C(F)(F)C(F)(F)C(F)(F)C(F)(F)C(F)(F)I
inactive: CD40, CD40 (gene 958) | [11] | [12] | [18]
active: [3] 20.4 µM [middle of 5 runs] | [4] 19.6 µM [middle of 5 runs] | [8] 5.13 µM [middle of 5 runs] | [9] 43.1 µM [middle of 5 runs] | [10] 5.98 µM [middle of 5 runs] | [11] 5.93 µM and 5.41 µM and 5.49 µM | [12] 30 µM and 22.7 µM and 39.1 µM | [13] 46.1 µM [middle of 5 runs] | [14] 43.5 µM [middle of 5 runs] | [15] 44.4 µM [middle of 5 runs] | [16] 33.9 µM [middle of 5 runs] | [17] 12.6 µM [middle of 5 runs] | [18] 14.6 µM and 23.5 µM

CC#C[C@]1(O)CC[C@H]2[C@@H]3CCC4=CC(=O)CCC4=C3[C@@H](c3ccc(N(C)C)cc3)C[C@@]21C
inactive: [1] | [2]
